Data: PubChem BioAssay (Tox21)
Results filed as inconclusive are left out. Unmarked numbers belong to inactive results. Active and inactive are the calls of the source. The call rests on the fitted dose curve; in most records, active means well fitted cell-killing curve with a large enough effect in the repeat runs; inconclusive means weak or mixed curves, or effect the other way; inactive means no such curve, though single readings can be large or run the other way.
On the % scale 0 is the no-effect control and ±100 the full control effect.

Test: qHTS assay to identify small molecule antagonists of the peroxisome proliferator-activated receptor gamma (PPARg) signaling pathway - cell viability counter screen (AID 743194); further: nearly all actives have a fitted effect of over 55% in size
Details: PPARg-bla HEK293H viability, CellTiter-Glo luminescence, 17 h, co-treated with 50 nM rosiglitazone; series mostly up to 62.6 µM
Excerpt: U.S. Tox21 Program National Center for Advancing Translational Sciences [NCATS] NIH Chemical Genomics Center [NCGC] U.S. Environmental Protection Agency [EPA] National Institutes of Environmental Health Sciences [NIEHS] National Toxicology Program [NTP] U.S. Food and Drug Administration [FDA] Tox21 Assay Overview: The peroxisome proliferator-activated receptors (PPARs) are lipid-activated transcription factors of the nuclear receptor superfamily with three distinct subtypes namely PPAR alpha, PPAR delta (also called PPAR beta) and PPAR gamma (PPARg). All these subtypes heterodimerize with Retinoid X receptor (RXR) and these heterodimers regulate transcription of various genes. PPAR-gamma receptor (glitazone receptor) is involved in the regulation of glucose and lipid metabolism. To identify the compounds that activate PPAR-gamma signaling, GeneBLAzer PPAR gamma UAS-bla HEK293H cell line (Invitrogen, Carlsbad, CA, USA) containing a beta-lactamase reporter gene under the control of an Upstream Activator Sequence (UAS) was used to screen the Tox21 compound library. The cytotoxicity of the Tox21 compound library against the PPARg-bla cell line was tested in parallel by measuring the cell viability using CellTiter-Glo assay in the same wells.
Tox21 Assay Protocol Summary: PPARg-bla cells were dispensed at 3000 cells/5uL/well in 1536-well black wall/clear bottom plates using a Multidrop Combi (Thermo Fisher Scientific, Waltham, MA) dispenser. After the assay plates were incubated at 37 C and 5% CO2 for 5 h, 23 nL of compounds dissolved in DMSO, positive controls or DMSO only was transferred to the assay plate by a Pintool station (Kalypsys, San Diego, CA), followed by addition of 1ul Rosiglitazone (50 nM, final concentration in the wells). The assay plates were incubated at 37 C for 17 h, and then 1 uL of LiveBLAzerTM B/G FRET substrate was added using a Bioraptr Flying Reagent Dispenser (FRD) workstation (Beckman Coulter, Indianapolis, IN, USA). The assay plates were incubated at room temperature for 1 h and fluorescence intensity was measured by an Envision plate reader (PerkinElmer, Shelton, CT). For cell viability readout that measures cytotoxicity, 4 ul/well of CellTiter-Glo reagent was added into the assay plates using a Flying Reagent Dispenser. After 30 min incubation at room temperature, the luminescence intensity in the plates was measured using a ViewLux plate reader (PerkinElmer).
In the case of CC/C(C)=N\O[Si](C)(O/N=C(\C)CC)O/N=C(\C)CC, the outcome is reported as “inactive”.
For CO[C@@]1(NC(=O)Cc2cccs2)C(=O)N2C(C(=O)O)=C(COC(N)=O)CS[C@@H]21, the outcome was “inactive”.
With Cc1cccc(Cl)c1 the outcome was “inactive”.
With CC(C)(C)NC[C@H](O)COc1cccc2c1CCCC2=O the outcome was “inactive”.
With CCC(C)C(C)=O (stereo not given) the outcome was “inactive”.
In the case of CCC(=O)CC, the outcome is reported as “inactive”.
With CCc1occc(=O)c1O the outcome was “inactive”.
With C=CCSSCCC the outcome was “inactive”.
In the case of NCC1(Cc2noc(=O)[nH]2)CCCCC1, the outcome is reported as “inactive”.
For CCCc1ccc(O)cc1, the outcome was “inactive”.
With O=C[O][Al]([O]C=O)[O]C=O the outcome was “inactive”.
In the case of O=Cc1cc2ccccc2o1, the outcome is reported as “inactive”.
With O=C(O)c1cc2ccccc2nc1C(=O)O the outcome was “inactive”.
For CC/C=C\CCOC(=O)c1ccccc1O, the outcome was “inactive”.
For CN1C[C@@H]2C[C@H]1CN2c1cc2c(cc1F)c(=O)c(C(=O)O)cn2C1CC1, the outcome was “inactive”.
With O=C=NCC1CCCC(CN=C=O)C1 (stereo not given) the outcome was “inactive”.
With CC1=C(C(=O)O)N2C(=O)[C@@H](NC(=O)[C@H](N)c3ccccc3)[C@H]2SC1 the outcome was “inactive”.
In the case of CCCCCC/C=C/C(=O)OC, the outcome is reported as “inactive”.
In the case of C=CC/C=C/C, the outcome is reported as “inactive”.
For C=CC(=O)OCC1CCCO1 (stereo not given), the outcome was “inactive”.
In the case of Cc1c(Cl)cccc1Cl, the outcome is reported as “inactive”.
In the case of COC(=O)CCCCC(CCSS/C(CCO)=C(\C)N(C=O)Cc1cnc(C)nc1N)SC(C)=O (stereo not given), the outcome is reported as “inactive”.
N[C@@H](Cc1ccc(O)cc1)C(=O)O showed an activity change, negative = cytotoxicity of 3.31% [at 13.2 µM].
In the case of CCCCCC(C)O (stereo not given), the outcome is reported as “inactive”.
In the case of COC(=O)/C=C\C(=O)O, the outcome is reported as “inactive”.
With CC(CO)(CO)CO the outcome was “inactive”.
With CCC[C@@H]1C[C@@H](C(=O)N[C@@H]([C@H]2O[C@H](SC)[C@H](O)[C@@H](O)[C@H]2O)[C@@H](C)O)N(C)C1 the outcome was “inactive”.
With Cc1ccc(C(C)NC(=O)[C@@H](NC(=O)OC(C)C)C(C)C)cc1 (stereo not given in full) the outcome was “inactive”.
With O=C(CN1CCNCC1)NC1CCCCC1 the outcome was “inactive”.
With COc1cc(/C=C/C(N)=O)cc(OC)c1OC the outcome was “inactive”.
For C/C=C(\C)C(C)=O, the outcome was “inactive”.
With CCCCC1CCC(O)CC1 (stereo not given) the outcome was “inactive”.
In the case of O/N=C/C=N/O, the outcome is reported as “inactive”.
In the case of CN(C)CC/C=C1/c2ccccc2COc2ccc(CC(=O)O)cc21, the outcome is reported as “inactive”.
In the case of O=C(O)CSCC(=O)NC1CCSC1=O (stereo not given), the outcome is reported as “inactive”.
With CC(=O)Nc1ccc(OC(=O)c2ccccc2OC(C)=O)cc1 the outcome was “inactive”.
In the case of COCCc1ccccn1, the outcome is reported as “inactive”.
For CN1CCOC(c2ccccc2)c2ccccc2C1 (stereo not given), the outcome was “inactive”.
In the case of CC(=O)O[C@H]1C[C@@H]2CC[C@@]1(C)C2(C)C, the outcome is reported as “inactive”.
With CC(=O)C1C(=O)C=C(C)OC1=O (stereo not given) the outcome was “inactive”.
